Laboratory results taken from PubChem BioAssay AID1159580 (chemical genetic matrix, 2015).
The campaign covered roughly 5,500 compounds. About 2,000 (36%) were called active. Not shown: some 18% with an inconclusive outcome. No stated cut-off is given here; in the data, active means normalized growth mostly below about 0.91 (no sharp cut-off); inconclusive means no clear call, values can overlap the other calls; inactive means mostly above about 0.92. Some of the results follow.

Assay: chemical genetic growth profiling, strain panel (AID 1159580);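 further: tested at 20 µM; growth read once vehicle control cultures reached saturation at 30 °C; 1 = growth at the plate median or of vehicle wells; lower values mean less growth of the strain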
Settings: growth OD

Measured: normalized growth

CC(C(=O)O)c1ccc(C(=O)c2cccs2)cc1 (stereo not drawn)
inactive: S. cerevisiae deletion strains, locus YKL009W, strain mrt4, active compounds read low 1.02 | S. cerevisiae deletion strains, locus YKL068W, active compounds read low 1.01 | S. cerevisiae deletion strains, locus YKL085W, strain MDH1 (second series), active compounds read low 0.983 | S. cerevisiae deletion strains, locus YKL085W, strain MDH1, active compounds read low 0.983 | S. cerevisiae deletion strains, locus YKL160W, strain elf1, active compounds read low 0.992 | S. cerevisiae deletion strains, locus YKL190W, strain CNB1, active compounds read low 1 | S. cerevisiae deletion strains, locus YKR001C, strain vps1, active compounds read low 1.01 | S. cerevisiae deletion strains, locus YKR026C, strain gcn3, active compounds read low 0.987 | S. cerevisiae deletion strains, locus YKR091W, strain srl3, active compounds read low 1.01 | S. cerevisiae deletion strains, locus YLL001W, strain dnm1, active compounds read low 0.995 | S. cerevisiae deletion strains, locus YLL026W, active compounds read low 0.99 | S. cerevisiae deletion strains, locus YLL041C, strain sdh2, active compounds read low 0.996 | S. cerevisiae deletion strains, locus YLR027C, strain aat2, active compounds read low 1.01 | S. cerevisiae deletion strains, locus YLR039C, strain RIC1, active compounds read low 1.01 | S. cerevisiae deletion strains, locus YLR058C, strain SHM2, active compounds read low 1.01 | S. cerevisiae deletion strains, locus YLR102C, strain apc9, active compounds read low 1.01 | S. cerevisiae deletion strains, locus YLR113W, strain HOG1, active compounds read low 0.968 | S. cerevisiae deletion strains, locus YLR221C, strain rsa3, active compounds read low 0.991 | S. cerevisiae deletion strains, locus YLR258W, strain gsy2, active compounds read low 1 | S. cerevisiae deletion strains, locus YLR262C, strain YPT6 (second series), active compounds read low 0.951 | S. cerevisiae deletion strains, locus YLR262C, strain YPT6, active compounds read low 1 | S. cerevisiae deletion strains, locus YLR268W, strain sec22, active compounds read low 1.01 | S. cerevisiae deletion strains, locus YLR320W, strain mms22, active compounds read low 1 | S. cerevisiae deletion strains, locus YLR330W, strain CHS5, active compounds read low 0.999 | S. cerevisiae deletion strains, locus YLR342W, strain FKS1 (second series), active compounds read low 1 | S. cerevisiae deletion strains, locus YLR342W, strain FKS1, active compounds read low 1 | S. cerevisiae deletion strains, locus YLR357W, strain rsc2, active compounds read low 0.967 | S. cerevisiae deletion strains, locus YLR370C, strain arc18, active compounds read low 0.998 | S. cerevisiae deletion strains, locus YLR371W, strain rom2, active compounds read low 1.02 | S. cerevisiae deletion strains, locus YLR384C, strain iki3, active compounds read low 1.01 | S. cerevisiae deletion strains, locus YLR418C, strain cdc73, active compounds read low 1.03 | S. cerevisiae deletion strains, locus YML016C, strain PPZ1, active compounds read low 1.01 | S. cerevisiae deletion strains, locus YML032C, strain rad52, active compounds read low 1.02 | S. cerevisiae deletion strains, locus YML120C, strain ndi1, active compounds read low 1 | S. cerevisiae deletion strains, locus YML124C, strain tub3, active compounds read low 1.02 | S. cerevisiae deletion strains, locus YMR058W, strain fet3, active compounds read low 1.02 | S. cerevisiae deletion strains, locus YMR078C, strain ctf18, active compounds read low 1.02 | S. cerevisiae deletion strains, locus YMR125W, strain sto1, active compounds read low 0.976 | S. cerevisiae deletion strains, locus YMR129W, active compounds read low 0.985 | S. cerevisiae deletion strains, locus YMR205C, strain PFK2, active compounds read low 0.965 | S. cerevisiae deletion strains, locus YMR223W, strain ubp8, active compounds read low 1.02 | S. cerevisiae deletion strains, locus YMR231W, strain pep5, active compounds read low 0.991 | S. cerevisiae deletion strains, locus YMR263W, strain SAP30, active compounds read low 1 | S. cerevisiae deletion strains, locus YMR307W, strain GAS1, active compounds read low 0.997 | S. cerevisiae deletion strains, locus YNL067W, strain RPL9B, active compounds read low 1 | S. cerevisiae deletion strains, locus YNL071W, strain lat1, active compounds read low 1 | S. cerevisiae deletion strains, locus YNL153C, strain GIM3, active compounds read low 1 | S. cerevisiae deletion strains, locus YNL183C, strain NPR1, active compounds read low 0.949 | S. cerevisiae deletion strains, locus YNL209W, strain ssb2, active compounds read low 1.01 | S. cerevisiae deletion strains, locus YNL233W, strain BNI4, active compounds read low 1 | S. cerevisiae deletion strains, locus YNL248C, strain rpa49, active compounds read low 1.02 | S. cerevisiae deletion strains, locus YNL250W, strain rad50, active compounds read low 1.01 | S. cerevisiae deletion strains, locus YNL271C, strain bni1, active compounds read low 1.02 | S. cerevisiae deletion strains, locus YNL298W, strain CLA4, active compounds read low 1.02 | S. cerevisiae deletion strains, locus YNL307C, strain MCK1, active compounds read low 1.02 | S. cerevisiae deletion strains, locus YNL322C, strain KRE1 (second series), active compounds read low 0.994 | S. cerevisiae deletion strains, locus YNR049C, strain mso1, active compounds read low 0.998 | S. cerevisiae deletion strains, locus YNR052C, strain pop2, active compounds read low 1.01 | S. cerevisiae deletion strains, locus YOL006C, strain TOP1, active compounds read low 0.978 | S. cerevisiae deletion strains, locus YOL012C, strain htz1 0.883 | S. cerevisiae deletion strains, locus YOL147C, strain pex11, active compounds read low 1.01 | S. cerevisiae deletion strains, locus YOR001W, strain rrp6, active compounds read low 1.01 | S. cerevisiae deletion strains, locus YOR061W, strain CKA2, active compounds read low 1.01 | S. cerevisiae deletion strains, locus YOR069W, strain VPS5, active compounds read low 1 | S. cerevisiae deletion strains, locus YOR070C, strain gyp1, active compounds read low 1 | S. cerevisiae deletion strains, locus YOR080W, strain dia2, active compounds read low 0.988 | S. cerevisiae deletion strains, locus YOR083W, strain WHI5, active compounds read low 1 | S. cerevisiae deletion strains, locus YOR106W, strain vam3, active compounds read low 0.995 | S. cerevisiae deletion strains, locus YOR136W, strain idh2, active compounds read low 1.02 | S. cerevisiae deletion strains, locus YOR144C, strain elg1, active compounds read low 1.02 | S. cerevisiae deletion strains, locus YOR184W, strain ser1, active compounds read low 1.02 | S. cerevisiae deletion strains, locus YOR231W, strain MKK1, active compounds read low 0.993 | S. cerevisiae deletion strains, locus YOR265W, strain rbl2, active compounds read low 0.992 | S. cerevisiae deletion strains, locus YOR270C, strain vph1, active compounds read low 0.997 | S. cerevisiae deletion strains, locus YOR290C, strain snf2, active compounds read low 1.01 | S. cerevisiae deletion strains, locus YOR316C, strain cot1, active compounds read low 1.02 | S. cerevisiae deletion strains, locus YPL051W, strain arl3, active compounds read low 0.989 | S. cerevisiae deletion strains, locus YPL055C, strain LGE1, active compounds read low 1.02 | S. cerevisiae deletion strains, locus YPL078C, strain atp4, active compounds read low 0.983 | S. cerevisiae deletion strains, locus YPL106C, strain sse1, active compounds read low 0.979 | S. cerevisiae deletion strains, locus YPL240C, strain hsp82, active compounds read low 0.992 | S. cerevisiae deletion strains, locus YPL256C, strain CLN2, active compounds read low 1.02 | S. cerevisiae deletion strains, locus YPR119W, strain clb2, active compounds read low 1.01 | S. cerevisiae deletion strains, locus YPR141C, strain kar3, active compounds read low 1.01 | S. cerevisiae deletion strains, locus YPR163C, strain tif3, active compounds read low 1.02 | S. cerevisiae deletion strains, locus YPR167C, strain met16, active compounds read low 1.02 | S. cerevisiae deletion strains, strain wtn01, active compounds read low 1.01 | S. cerevisiae strains, strain wild type, active compounds read low 1
